Test results from PubChem BioAssay AID707 (Columbia University Molecular Screening Center, 2007).
The campaign covered roughly 91,000 compounds. About 310 (0.34%) were called active. This is one part of a sample in which actives are shown more often than they occur. Cut-off read from the data, not from the text of the source: active = inhibition above about 80%; inactive = the rest.

biological target: Bifunctional epoxide hydrolase 2 (Homo sapiens) (UniProt P34913); assay: sEH enzyme activity blockers – biochemical, human sEH, primary screen (AID 707); conditions: recombinant human sEH enzymatic activity assay; at 2 µM; hits give high values
Sequence (P34913 whole entry, looked up): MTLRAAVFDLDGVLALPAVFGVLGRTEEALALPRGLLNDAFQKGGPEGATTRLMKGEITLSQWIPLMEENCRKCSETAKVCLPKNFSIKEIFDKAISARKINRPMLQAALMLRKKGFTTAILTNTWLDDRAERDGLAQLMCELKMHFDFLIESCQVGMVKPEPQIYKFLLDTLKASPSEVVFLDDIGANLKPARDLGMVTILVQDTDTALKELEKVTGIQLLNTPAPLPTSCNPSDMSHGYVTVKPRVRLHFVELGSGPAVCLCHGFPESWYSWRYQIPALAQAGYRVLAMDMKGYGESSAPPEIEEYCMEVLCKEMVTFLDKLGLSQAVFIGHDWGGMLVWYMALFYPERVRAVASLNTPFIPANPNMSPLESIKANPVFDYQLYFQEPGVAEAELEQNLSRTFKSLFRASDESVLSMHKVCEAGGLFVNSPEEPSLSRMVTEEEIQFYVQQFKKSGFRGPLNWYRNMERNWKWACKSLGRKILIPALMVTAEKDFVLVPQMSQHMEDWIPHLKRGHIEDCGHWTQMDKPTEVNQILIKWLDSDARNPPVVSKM

inhibition, inactive:
COc1ccc(/C=C(/NC(=O)c2ccc(C)cc2)c2nc3ccccc3[nH]2)cc1OC 1.8%, COC(=O)c1ccc(C(=O)Nc2cc(Cl)ccc2Cl)cc1NC(=O)c1ccccc1C -1.7%, O=C(CN1C(=O)NC(Cc2ccccc2)(Cc2ccccc2)C1=O)NCC1CCCCC1 -8.9%, O=C(NC1CCCCC1)c1cc([N+](=O)[O-])ccc1N1CCOCC1 2.6%, CSCc1cc(N2CCOCC2)nc(SCc2ccc(Cl)cc2Cl)n1 -22.1%, CCCCNCc1ccc(SC)cc1 10.8%, CCOc1ccc(Nc2nc(Cc3nnc(SCC(=O)NC4CCCC4)n3C)cs2)cc1 10.9%, NC(=O)N1CCCC1C(=O)Nc1ccc(Cl)c(Cl)c1 (configuration not stated) 6.3%, O=C1c2ccccc2C(=O)c2c1cccc2N1CCN(CCO)CC1 5.4%, CCCCNC(=O)CSc1nnc(-c2ccco2)n1C -1.7%, Cc1[nH]n(-c2ccccc2)c(=O)c1CCOC(=O)c1ccc(C(F)(F)F)cc1 7.1%, COC(=O)c1ccccc1OCC(=O)N1CCN(c2ccc(Cl)cc2)CC1 46.4%, Cc1ccc(NC(=S)N/N=C2/CCCc3c(C)cc(C)cc32)cc1 -9.1%, COc1ccc(C(=O)N2CCc3cc(OC)c(OC)cc3C2c2cccc([N+](=O)[O-])c2)cc1 (configuration not stated) 0.6%, CN(C)/C=C(\C#N)C(=O)c1cccnc1Oc1ccc(F)cc1F 12.8%, Cc1ccc(-n2c(C)cc(/C=C(\C#N)C(=O)NCC3CCCO3)c2C)cc1 (configuration not stated) 10.8%, Cc1c(NC(=O)CCCOc2ccccc2)cccc1[N+](=O)[O-] 11.7%, CN(C)c1ccc(NC(=S)N(CCc2ccccc2)C2CC(=O)N(c3c(Cl)cccc3Cl)C2=O)cc1 (configuration not stated) 7.8%, C=CCOc1c2ccc(C(=O)N(CC)c3ccc(OC)cc3)cc2nn1C 10.6%, Cc1ccc2nc(SCc3nnc(-c4ccccc4[N+](=O)[O-])o3)c(C#N)cc2c1 0.2%, O=C(/C=C\NCC(=O)c1ccccc1)c1ccccc1 2.3%, O=C(COc1ccc(Cl)cc1)NCCC1=CCCCC1 14.4%, O=[N+]([O-])c1ccccc1NCc1ccc(Cl)cc1 -1%, COc1ccc(/C=C2\CCCC3C2=NN(C(=O)c2scnc2C)C3c2ccc(OC)cc2)cc1 (configuration not stated) -10.6%, CCn1c2ccccc2c2cc(NC(=O)C/C(C)=N/NC(=O)c3ccccc3N)ccc21 4.8%, Cc1cc([N+](=O)[O-])c(NC2CCCCC2)c([N+](=O)[O-])c1 -4.6%, O=C(CCNS(=O)(=O)c1ccccc1C(F)(F)F)NCc1ccc2c(c1)OCO2 -4.3%
